Inconclusive results are not listed. The source made the active and inactive calls. Unless noted, calls come from the whole dose curve; as a rule, active = well fitted curve in the direction sought with a large enough effect; inconclusive = small, poorly fitted or top-dose-only effect, or another doubt; inactive = no such curve, though single readings can be large; an effect the other way counts as inactive or inconclusive.

We go through 10 molecules from PubChem BioAssay (NCATS).

The target of test [1] is Alpha-galactosidase A (Homo sapiens) (UniProt P06280). Description: Counterscreen for Glucocerebrosidase Inhibitors: qHTS Assay for Human alpha-Galactosidase at pH 4.5 (AID 992). Note: 0% is about no effect. A digest of the protocol:
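Fluorogenic 1536-well qHTS at pH 4.5 (citrate, Tween-20): 2 nM enzyme, 80 uM 4-MU-alpha-galactoside, 20 min room temperature, NaOH/glycine stop. Titration 0.7 nM to 77 uM, data normalized to no-enzyme and full-activity controls, Hill-fitted AC50.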
(In general: Counterscreens check selectivity or assay interference.)

Test [2] deals with alpha-glucosidase (Oryza sativa, rice) (UniProt Q653V4). Description: Counterscreen for Glucocerebrosidase Inhibitors: qHTS Assay for Rice alpha-Glucosidase at pH 5.0 (AID 997).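 Note: 0% = full activity with enzyme and -100% = basal without enzyme.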 A digest of the protocol: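 Endpoint fluorogenic assay at pH 5.0: compounds (0.7 nM to 77 uM) titrated against 4 nM rice enzyme and 400 uM 4-MU-alpha-glucoside for 20 min at room temperature; NaOH/glycine stop, read ex 365/em 440 nm, Hill-fitted AC50.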

The nature of test [3]: Validation of Assay for Modulators of Lamin A Splicing (AID 1459; active = well fitted curve in the direction sought with a large enough effect in the signal ratio; the % refers to the signal ratio;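 note: cells exposed to compound for two days before reading; 0% is about no effect; ratio rise marks activators and ratio drop marks inhibitors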). A digest of the protocol: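 Readout: ratio of GFP (500-530 nm) to RFP (575-640 nm) total object intensity by 488 nm laser-scanning cytometry after 48 hrs. Cells were HeLa S3 clones carrying lamin A-EGFP minigene plus DsRed2 viability reporter; vehicle 0.5% DMSO final.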
Test [4] in a line: qHTS Assay for Lipid Storage Modulators (AID 1519; calls by dose curve; for activity change, negative = inhibition: % is set by controls: 0 for no effect and ±100 for the full control effect). Particulars: Drosophila S3 cells, BODIPY lipid droplet/cell ratio, laser cytometry, cells loaded with oleic acid. A digest of the protocol:
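Cells seeded at 5,000 per well were treated with compounds over a concentration series and loaded with oleic acid (400 uM, as added). Lipid droplet fluorescence (488 nm excitation, 500-530 nm channel) was read by laser-scanning cytometry and normalized to 20 uM Triacsin C.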
Background: In qHTS, concentration-response curves come from the screen itself.

Test [5] concerns the target DNA repair nuclease/redox regulator APEX1 (Homo sapiens) (UniProt P27695). Description: qHTS Validation Assay for Inhibitors of the Human Apurinic/apyrimidinic Endonuclease 1 (APE1) (AID 1705; note: potency is the fitted concentration of half-maximal effect;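 for activity change, negative = inhibition: TAMRA fluorescence gain over two minutes as APE1 cuts a quenched THF abasic duplex; % is set by controls: 0 for no effect and ±100 for the full control effect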). A digest of the protocol: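 Read-out: TAMRA fluorescence (525 nm ex, 598 nm em) from cleavage of a quenched THF abasic-site duplex, 50 nM final; activity taken as intensity change between third and first of three reads 60 s apart.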

Test [6] in a line: Counterscreen for APE1 Inhibitors: Fluorescent Dye Displacement Validation Assay (AID 1707).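 For activity change, negative = inhibition: plate controls were ThO with dsDNA and no compound for no effect and ThO without dsDNA for full effect.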 Note: potency is the fitted concentration of half-maximal effect. In short, it runs like this: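 Counterscreen flags promiscuous DNA binders: compounds displacing ThO from duplex DNA (abasic THF site, 50 nM) reduce 540 nm emission (480 nm excitation). ThO 250 nM final; Tris-HCl pH 7.5 with NaCl, MgCl2 and Tween-20.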
Test [7] concerns the target Endonuclease 4 (Escherichia coli (strain K12)) (UniProt P0A6C1). Description: Counterscreen for APE1 Inhibitors: qHTS Validation Assay for Inhibitors of Endonuclease IV (AID 1708). For activity change, negative = inhibition: % is set by controls: 0 for no effect and ±100 for the full control effect. Note: potency is the fitted concentration of half-maximal effect. In short, it runs like this: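 Incision of a double-stranded 50 nM TAMRA/BHQ-2 abasic substrate was followed kinetically (525/598 nm, reads every 60 s) after 15 min enzyme–compound preincubation with 2 nM EndoIV in pH 7.5 Tris buffer with MgCl2, DTT and Tween-20; concentration-response format.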

A short description of test [8]: qHTS for differential inhibitors of proliferation of Plasmodium falciparum line 7G8 (AID 1815).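 For activity change, negative = inhibition: plate controls were vehicle wells for no effect and reference inhibitor wells for full effect.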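 Note: parasite growth measured after three days of incubation.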 Note: potency is the fitted concentration of half-maximal effect.
The nature of test [9]: qHTS for differential inhibitors of proliferation of Plasmodium falciparum line GB4 (AID 1816).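 For activity change, negative = inhibition: 0% = vehicle DMSO and -100% = reference inhibitor.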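 Note: parasite growth measured after 72 h incubation.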 Note: potency is the fitted concentration of half-maximal effect. The settings on record: Potency: Plasmodium falciparum GB4 proliferation inhibition.
Test [10] can be described thus: qHTS for differential inhibitors of proliferation of Plasmodium falciparum line 3D7 (AID 1876). Note: potency is the fitted concentration of half-maximal effect.
The mark [11] stands for this setting: measured here: cell count channel max response.
Setting [12] is: measured here: lipid channel max response.

DNA repair nuclease/redox regulator APEX1 (Homo sapiens), sequence (P27695 whole entry, looked up): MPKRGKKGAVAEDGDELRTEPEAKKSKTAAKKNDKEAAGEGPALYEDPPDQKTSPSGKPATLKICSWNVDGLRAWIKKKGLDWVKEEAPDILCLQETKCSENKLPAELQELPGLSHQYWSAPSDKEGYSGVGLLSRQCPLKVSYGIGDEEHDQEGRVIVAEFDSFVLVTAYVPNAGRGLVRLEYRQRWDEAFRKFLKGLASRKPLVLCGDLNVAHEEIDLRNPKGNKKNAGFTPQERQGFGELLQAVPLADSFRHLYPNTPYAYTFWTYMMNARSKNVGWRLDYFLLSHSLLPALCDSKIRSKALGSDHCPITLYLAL
Alpha-galactosidase A (Homo sapiens), sequence (P06280 whole entry, looked up): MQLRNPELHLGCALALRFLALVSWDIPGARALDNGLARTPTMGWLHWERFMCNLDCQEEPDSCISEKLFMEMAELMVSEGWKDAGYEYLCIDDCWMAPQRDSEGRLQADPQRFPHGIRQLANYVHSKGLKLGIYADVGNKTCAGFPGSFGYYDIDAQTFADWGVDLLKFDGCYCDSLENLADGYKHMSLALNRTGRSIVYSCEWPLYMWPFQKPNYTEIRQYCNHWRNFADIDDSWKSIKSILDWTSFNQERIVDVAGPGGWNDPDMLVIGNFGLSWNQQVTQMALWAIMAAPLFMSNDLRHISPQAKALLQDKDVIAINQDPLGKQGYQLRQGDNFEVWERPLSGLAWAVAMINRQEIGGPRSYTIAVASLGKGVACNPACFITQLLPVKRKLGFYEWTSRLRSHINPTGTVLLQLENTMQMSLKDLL

Consider `COc1ccccc1N1CCN(CCCCNC(=O)c2ccc3ccccc3c2)CC1`, for which the molecule was called inactive in [1], in test [2] and in [3]. In addition, the activity change, negative = inhibition in [4] (at 25.7 µM (top of the series)) was 0.195% (inactive). The figures for the max response in test [4] (setting [11]) and in test [4] (setting [12]) were 1.63% and 1.88%, respectively. Besides, the Potency entry in [5], in [6] and in test [7] was “inactive” in each case. In addition, the Potency in test [8] is 7.08 µM (active); in test [9] it was 10 µM (active); in [10], 2 µM (active).

For `CC1=C(/C=C/C(C)=C/C=C/C(C)=C\C(=O)O)C(C)(C)CCC1`, the molecule was called inactive in test [3]. Besides, the activity change, negative = inhibition in [4] (at 57.5 µM (top of the series)) was 6.72% (inactive). The max response in [4] (setting [11]) came to 3.57%; in test [4] (setting [12]), 13.6%. Further, the Potency entry in test [5], in test [6] and in test [7] was “inactive” each time. Moreover, the Potency was 7.94 µM (active) in [8], 12.6 µM (active) in test [9] and 14.1 µM (active) in [10].

`N[C@@H](CCCC(=O)O)C(=O)O`: the molecule was called inactive in test [3]. Moreover, in test [4] (at 57.5 µM (top of the series)), the activity change, negative = inhibition was 0.27% (inactive). Also, the max response in [4] (setting [11]) is -26.7%; in test [4] (setting [12]), -26.8%. The Potency entry in test [5], in test [6], in [7], in test [8], in test [9] and in test [10] was “inactive” in each case.

As to `CC(=O)/C(C)=N/O`, the outcome in [3] was inactive. For the same molecule, in [4] (at 57.5 µM (top of the series)), the activity change, negative = inhibition was 2.05% (inactive). The max response worked out at 5.13% in [4] (setting [11]) and 6.8% in test [4] (setting [12]). Further, the Potency result in test [5], in test [6], in test [7], in test [8], in [9] and in test [10] was “inactive” each time.

As for `Cn1c(=O)c2c(nc(/C=C/c3cccc(Cl)c3)n2C)n(C)c1=O`, in test [3], the molecule was classed as inactive. In addition, in [4] (at 57.5 µM (top of the series)), the activity change, negative = inhibition is -4.15% (inactive). Moreover, the max response in test [4] (setting [11]) is -60.2%; in test [4] (setting [12]) it was -62%. For the same molecule, the Potency result in test [5], in [6] and in [7] was “inactive” throughout. In test [8], the Potency is 10 µM (active).

On to `O=c1onc2n1-c1cc(Br)ccc1OC2`, for which the result in test [1], in test [2] and in test [3] was inactive. Further, in [4] (at 57.5 µM (top of the series)), the activity change, negative = inhibition is 3.14% (inactive). Also, the max response in test [4] (setting [11]) came to 64.2%; in test [4] (setting [12]), 68.1%. The Potency entry in [5], in test [6], in [7], in test [8], in [9] and in [10] was “inactive” in each case.

On to `Nc1ccc(-c2nc3ccc(-c4nc5ccc(N)cc5[nH]4)cc3[nH]2)cc1`, for which the result in test [1], in test [2] and in test [3] was inactive. In addition, the activity change, negative = inhibition in test [4] (at 57.5 µM (top of the series)) was -0.707% (inactive). Further, the max response in [4] (setting [11]) was -29.1%; in test [4] (setting [12]), -26.6%. The Potency is 28.2 µM (active) in [5]; 25.1 µM (active) in [6]; 22.4 µM (active) in test [7]; 0.794 µM (active) in test [8]; 0.891 µM (active) in test [9]; 0.355 µM (active) in [10].

On to `CC(=O)O[C@H]1CC2(C)[C@@H](C[C@@H](O)[C@H]3[C@@]4(C)CC[C@@H](O)[C@@H](C)[C@@H]4CC[C@@]32C)C1=C(CCC=C(C)C)C(=O)O` (stereo partly specified), for which the call in test [3] was inactive. The activity change, negative = inhibition in test [4] (at 57.5 µM (top of the series)) was 0.469% (inactive). The max response in [4] (setting [11]) is -5.46%; in test [4] (setting [12]) it was -5.43%. Moreover, the Potency in [5] is 39.8 µM (active); in test [8], 8.91 µM (active). The Potency entry in test [6] and in test [7] was “inactive” throughout.

As for `Cc1cc2c(cc1Cl)N(C(=O)Nc1ccnc3ccccc13)CC2`, the call in test [1], in test [2] and in [3] was inactive. Moreover, the activity change, negative = inhibition in test [4] (at 57.5 µM (top of the series)) was 3.56% (inactive). Also, the results for the max response in test [4] (setting [11]) and in [4] (setting [12]) were 57.9% and 64%, respectively. The Potency entry in test [5], in test [6], in [7], in test [8], in test [9] and in test [10] was “inactive” each time.

For `CC(C)Cn1c(=O)n(C)c(=O)c2[nH]cnc21`, the outcome in [1], in test [2] and in test [3] was inactive. Also, the activity change, negative = inhibition in test [4] (at 57.5 µM (top of the series)) was 2.93% (inactive). The max response was 8.14% in test [4] (setting [11]) and 8.87% in test [4] (setting [12]). The Potency entry in test [5], in [6], in test [7], in test [8], in [9] and in test [10] was “inactive” each time.
